# This is a sample that favours compounds with a hit; in the whole collection about 2% have one here.
# Rango dissoc inh = inhibition of RanGTP-driven Rango-importin beta dissociation; Biochemical FRET Rango-importin beta, RanGTP-induced dissociation; actives 0.071% (n = 340,000); Potency, µM (highest dose often 46.1 µM); calls by dose curve; further: nearly all actives have a fitted effect of over 45% in size
#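 Quantitative HTS using a FRET biosensor: 0.1 uM Rango, 0.25 uM importin beta, 0.6 uM Ran, 2 mM GTP, 0.2 uM RCC1 final, PBS with DTT, Tween-20 and BSA. Post-read taken 45 min after Ran addition.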
# TDP-43 yeast inh = TDP-43 toxicity inhibition in yeast | TDP-43 expressing yeast growth rescue, BacTiter-Glo, 24 h | Potency, µM (doses to about 46.1 µM), actives largely listed as activators | actives 1.8% (n = 410,000) | AID 652104; further: nearly all actives have a fitted effect of over 50% in size
#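 In this qHTS, compounds that restore growth of yeast expressing TDP-43 appear as activators. Cells (OD600=0.02, galactose medium, raffinose-pregrown) are incubated with compound 24 hr at 30 deg C and growth is quantified by BacTiter-Glo.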
# Rango complex inh = inhibitors of Rango-importin beta complex formation; AID 540263; actives 0.031% (n = 340,000); Potency, µM (top dose mostly 92.2 µM); Q14974; Rango CFP/YFP FRET sensor + importin beta, 45 min; calls by dose curve; further: nearly all actives have a fitted effect of over 15% in size
# Target sequence (Q14974 whole entry, looked up): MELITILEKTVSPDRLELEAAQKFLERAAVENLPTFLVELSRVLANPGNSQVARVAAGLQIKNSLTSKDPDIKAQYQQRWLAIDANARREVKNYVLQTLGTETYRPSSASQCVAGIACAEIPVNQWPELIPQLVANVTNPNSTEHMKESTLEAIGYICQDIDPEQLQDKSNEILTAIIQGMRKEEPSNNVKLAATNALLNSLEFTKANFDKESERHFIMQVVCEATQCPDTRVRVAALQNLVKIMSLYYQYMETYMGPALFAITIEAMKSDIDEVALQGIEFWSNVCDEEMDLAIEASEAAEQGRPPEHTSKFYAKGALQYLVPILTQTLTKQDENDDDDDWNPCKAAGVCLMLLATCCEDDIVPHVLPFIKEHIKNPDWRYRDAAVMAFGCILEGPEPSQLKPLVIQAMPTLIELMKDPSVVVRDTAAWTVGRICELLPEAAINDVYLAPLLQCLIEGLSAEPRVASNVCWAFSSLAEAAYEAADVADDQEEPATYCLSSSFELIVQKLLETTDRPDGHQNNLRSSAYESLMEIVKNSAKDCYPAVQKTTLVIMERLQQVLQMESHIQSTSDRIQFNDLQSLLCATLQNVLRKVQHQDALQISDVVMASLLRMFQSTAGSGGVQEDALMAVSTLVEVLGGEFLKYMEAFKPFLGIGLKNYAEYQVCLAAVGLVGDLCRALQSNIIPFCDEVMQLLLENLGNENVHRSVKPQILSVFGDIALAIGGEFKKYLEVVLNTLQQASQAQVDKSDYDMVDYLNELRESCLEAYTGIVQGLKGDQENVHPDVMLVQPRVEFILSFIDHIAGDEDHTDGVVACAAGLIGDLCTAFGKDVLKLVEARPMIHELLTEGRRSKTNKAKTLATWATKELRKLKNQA
#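 FRET biosensor (snurportin 1 IBB flanked by EYFP and cerulean), 50 nM, with compound 5 min, then 0.125 microM importin beta in PBS, 1 mM DTT, 0.02% Tween-20, 0.1% BSA. CFP/YFP ratio read after 45 min at room temperature; pre-read flags interference.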
# S-ASM inh = blocks human secretory acid sphingomyelinase; P17405; placental ASM, HMU-PC fluorogenic substrate, 60 min; Potency, µM (doses to about 57.5 µM), most hits filed as inhibitors; actives 0.006% (n = 340,000)
#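 Fluorogenic HMU-PC substrate (9 uM final) is turned over by placental ASM in 60 min at 37 C after a 10 min compound preincubation. Reaction ended by alkaline stop (pH 10), with fluorescence read at 386/447 nm.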
# Abeta rescue = compounds reversing amyloid beta toxicity in yeast; Potency, µM (series often up to 46.1 µM), most hits filed as activators; actives 0.063% (n = 410,000); yeast expressing A-beta42, growth rescue, OD600, 48 h; response scale: 0% DMSO, 100% iron-clioquinol control; AID 1347071; further: nearly all actives have a fitted effect of over 55% in size
#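 Yeast A-beta toxicity model in growth medium with pinned compounds, 48 h at 30 C; growth read as absorbance at 600 nm. Normalized to FeCl3/clioquinol equimolar mix (positive) and DMSO (negative).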
# aSyn rescue = inhibitors of alpha-synuclein toxicity in yeast. Yeast expressing alpha-synuclein, growth rescue, BacTiter-Glo, 24 h. Potency, µM (top dose mostly 46.1 µM), hits mostly activators. actives 0.14% (n = 370,000). AID 652106; further: nearly all actives have a fitted effect of over 65% in size
#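 Readout is rescue of growth in alpha-synuclein-expressing yeast, so inhibitors of toxicity appear as activators. Growth after 24 hr at 30 deg C in galactose medium is quantified by luminescence.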
# Numbers stand for hits; . = inactive; ? = inconclusive; / = no result given; ! = a repeat was not active; [ ] = dose if it differs, or a comment. Unless noted, the call rests on the fitted dose curve; in most records, active means well fitted curve in the direction sought with a large enough effect; inconclusive means small, poorly fitted or top-dose-only effect, or another doubt; inactive means no such curve, though single readings can be large; an effect the other way counts as inactive or inconclusive.
SMILES,Rango dissoc inh,TDP-43 yeast inh,Rango complex inh,S-ASM inh,Abeta rescue,aSyn rescue
COc1ccc(Cl)cc1NC(=O)CC(C)c1ccccc1 (stereo not given),.,13µM,.,.,?,.
Cc1cc(C)nc(NC(=O)/C=C/c2ccccc2Cl)c1,?,12.6µM,.,.,.,.
O=C(Nc1ccccc1F)c1ccc([N+](=O)[O-])s1,.,.,?,.,.,.
COC(=O)c1ccc(CNC(=O)COC(=O)/C=C/c2cccc(OC)c2)cc1,/,.,/,/,.,.
O=S(=O)(NCCc1csc(-c2cccnc2)n1)c1cccc(F)c1,.,.,.,.,?,.
Cc1ccccc1Cn1c(SCc2ccc(C(=O)NCCc3ccccc3)cc2)nc2ccncc21,/,.,/,/,.,/
Cc1nc(N2CCCCC2)sc1C(=O)c1ccc(SCCO)c([N+](=O)[O-])c1,.,35.5µM,?,.,.,.
Cn1nc(C(=O)NC2CCCC2)c2ccccc2c1=O,.,.,.,.,.,.
O=C(Nc1ccc(Cl)cc1)c1cc(S(=O)(=O)NC2CCCCCC2)ccc1F,/,?,/,/,.,/
CCOC(=O)N1C(=O)[C@](c2ccc(Cl)cc2)(C(C)C)N1C(=O)OCC,.,15.8µM,.,.,.,.
Cc1cccc(OC(=O)c2cc(-c3ccc4c(c3)OCCO4)on2)c1,/,.,/,/,.,/
O=C(CCn1ccc2ccccc21)NC1CCCc2ccccc21 (stereo not given),.,17.8µM,.,.,.[9.22 µM],.
COc1ccc(/C=N/NC(=O)c2[nH]c3ccc(Cl)cc3c2-c2ccccc2)c(C(=O)O)c1OC,.,.,.,14µM,.,.
Cc1c(C(=O)N2CCCC2)oc2c1-c1nn(CC(=O)NC(C)c3ccccc3)cc1CC2 (stereo not given),/,.,/,/,.,/
CCc1c(-c2ccccc2)ncn1Cc1cccc(-c2ccccc2)c1,/,.,/,/,.,.
CC(OC(=O)CCc1c[nH]c2ccccc12)C(=O)c1ccccc1 (stereo not given),.,35.5µM,.,.,.,.
Cc1cc(C)nc(NC(=O)/C=C/c2ccc(Cl)cc2Cl)c1,.,7.08µM,.,.,.,.
COc1ccccc1N1CCN(C(=O)c2cc(-c3ccc(C)c(F)c3)on2)CC1,/,35µM,/,/,.,/
COc1ccc(CNC(=O)c2cc3sccc3n2Cc2ccc(C)cc2)cc1,/,.,/,/,.,/
Cn1ccc2c(-c3ccc(C(=O)O)cc3)cc3c(c21)C1CCC3C1 (stereo not given),/,28µM,/,/,.,.
Cc1cccc(OCc2nc(-c3ccccn3)n[nH]2)c1,.,?,.,.,?,?
CN1/C(=C/C(=O)c2nc(S(C)(=O)=O)ncc2Cl)C(C)(C)c2ccccc21,?,13µM,?,.,.,.
COc1ccc(Nc2nnc(SCC3CCCO3)s2)cc1 (stereo not given),.,28µM,.,.,.,.
COc1ccc(CCNC(=O)Cn2c(=O)n(-c3ccc(F)cc3)c(=O)c3sccc32)cc1OC,.,.,.,.,.,0.562µM
N#Cc1ccc(Nc2nc(-c3ccccc3)cs2)cc1,/,3.2µM,/,/,.,.
SMILES,Rango dissoc inh,TDP-43 yeast inh,Rango complex inh,S-ASM inh,Abeta rescue,aSyn rescue
COc1ccccc1Cn1c(CNS(=O)(=O)c2ccc(Cl)s2)nc2cccnc21,/,.,/,/,.,/
CCOC(=O)c1sc(Nc2nc3c(OC)cccc3s2)cc1C,?,22µM,?,.,.,.
Brc1cccc(-c2nc3c4ccccc4ccn3c2Cc2ccsc2)c1,/,?,/,/,.,.
O=C(C[n+]1cccc(Br)c1)c1cc(Cl)ccc1Cl,/,/,/,/,/,.
CC1CCN(c2ccccc2NC(=O)c2ccc(F)cc2)CC1,.,13µM,.,.,.,/
Cc1cccn2c(=O)c3cc(C(=O)N4CCCC(C)C4)sc3nc12 (stereo not given),.,?,.,.,.,.
CC(C)(C)Cc1c(-c2ccc(Cl)cc2)nc2ccc(Br)cn12,/,35µM,/,/,.,.
CCOc1ccc(NC(=O)Cn2c(=O)n(Cc3ccco3)c(=O)c3ccc(C(=O)NC4CCCC4)cc32)cc1,/,.,/,/,.,.
COc1ccc(/C=N/N=C/c2ccc(OC)c(O)c2)cc1O,.,.,.,.,.,.
COc1ccc(C2=CC(=O)C[C@H](c3ccc(F)cc3)C2)c(OC)c1,.,22µM,.,.,.,.
CC(=O)Nc1nonc1-c1nnc(SCC(=O)Nc2cc(C)cc(C)c2)n1-c1ccccc1,/,.[9.22 µM],/,/,.,/
Cc1cccc(OCCCSc2nc3ccccc3[nH]2)c1,.,20µM,.,.,.,.
c1coc(-c2nc3cc4ccccc4cc3nc2-c2ccco2)c1,/,/,/,/,/,.
COc1cccc(Nc2nc(-c3ccccc3)c3cc(C)ccc3n2)c1,/,.,/,/,.,/
CCOC(=O)Cc1csc(NC(=O)CC)n1,.,.,.,.,.,.
NS(=O)(=O)c1cccc(NC(=O)CCSc2ccccc2Cl)c1,.,.,.,.,.,.
CC(=O)c1cccc(NCc2ccccc2-c2nnc(-c3ccccc3)o2)c1,/,.,/,/,.,/
Cc1ccccc1NC(=O)COC(=O)CC1CCCC1,.,.,.,.,.,.
Cc1cc(F)ccc1S(=O)(=O)Nc1ncnc2sc3c(c12)CCC3,.,20µM,.,.,.,.
CCn1c(SCc2nc(-c3ccccc3)no2)nnc1-c1ccco1,.,18µM,.,.,.,.
O=C(/C=C\c1ccccc1OC(=O)c1ccccc1F)c1cc2ccccc2o1,.,13µM,.,.,.,.
Cc1oc(-c2ccccc2F)nc1CS(=O)(=O)CC(=O)N1CCN(c2ccccc2)CC1,.,.,.,.,.,.
CCn1c(SCc2nc(-c3ccccc3)no2)nc2ccccc21,.,16µM,.,.,.,.
COc1ccccc1Cc1c(-c2ccc(OC)c(OC)c2)nc2c3ccccc3ccn12,/,11µM,/,/,.,.
O=C(COc1ccccc1Cl)NC(=S)Nc1ccccc1N1CCCC1,.,16µM,.,.,?,.
SMILES,Rango dissoc inh,TDP-43 yeast inh,Rango complex inh,S-ASM inh,Abeta rescue,aSyn rescue
CCCCCCc1cc2cc(-c3cn4c(n3)sc3cc(OC)ccc34)c(=O)oc2cc1O,/,.,/,/,.,/
Cc1cccc(Nc2c3c(nc4nncn24)CCC3)c1,/,17.8µM,/,/,.,/
Cc1cccc(Oc2ncnc(N)c2[N+](=O)[O-])c1,.,?,.,.,.,.
COc1ccc(C2=NN(C(=O)CSc3nc4ncc(Cl)cc4[nH]3)C(c3ccco3)C2)cc1 (stereo not given),.,35.5µM,?,.,.,.
CCn1ncc([N+](=O)[O-])c1C(=O)Nc1ccc(C(=O)N2CCCCC2)cc1,.,.,.,.,.,.
CCOC(=O)NCc1ccc(Cl)c(Cl)c1,.,18µM,.,.,.,.
Fc1cccc(C[n+]2csc3ccccc32)c1,.,3.55µM,.,.,.,.
